# Results reported in PubChem BioAssay (NCATS).
# A number with no mark means an inactive call. Records with an inconclusive call do not appear. Entries that show only a call come without a potency. Active and inactive are the calls of the source. Unless noted, calls come from the whole dose curve.
# Experiments:
# [1] = Validation screen for inhibitors of Lassa infection (AID 463096); note: potency is the fitted concentration of half-maximal effect
# [2] = Inducers of the Endoplasmic Reticulum Stress Response (ERSR) in human glioma: Validation (AID 504836; active = well fitted curve in the direction sought with a large enough effect; an effect the other way counts as inactive or inconclusive)
# Summary of the method: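 ERSR induction read as luciferase luminescence (Bright-Glo, 10 min at room temperature) in stably transfected human U87-MG glioma cells exposed to compounds for 16 h, using GRP78 as sensor.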
# [3] = qHTS for Inhibitors of the Functional Ribonucleoprotein Complex (vRNP) of Lassa (LASV) Arenavirus: LASV Primary Screen - GLuc reporter signal (AID 1347082; calls by dose curve; tested in HEK293 reporter line; note: series mostly up to about 57 µM; nearly all actives have a fitted effect of over 60% in size)
# [4] = qHTS for Inhibitors of the Functional Ribonucleoprotein Complex (vRNP) of Lassa (LASV) Arenavirus: Viability assay - alamar blue signal for LASV Primary Screen (AID 1347083; calls by dose curve; tested in HEK293 reporter line; note: series mostly up to about 57 µM; nearly all actives have a fitted effect of over 80% in size)
# [5] = qHTS for Inhibitors of the Functional Ribonucleoprotein Complex (vRNP) of Lymphocytic Choriomeningitis Arenaviruses (LCMV): Viability assay - alamar blue signal for LCMV Primary Screen (AID 1347085; calls by dose curve; tested in HEK293 reporter line; note: series mostly up to about 57 µM; nearly all actives have a fitted effect of over 80% in size)
# [6] = molecular target: Nucleoprotein (Lymphocytic choriomeningitis virus (strain Armstrong)) (UniProt P09992); assay: qHTS for Inhibitors of the Functional Ribonucleoprotein Complex (vRNP) of Lymphocytic Choriomeningitis Arenaviruses (LCMV): LCMV Primary Screen - GLuc reporter signal (AID 1347086); note: series mostly up to about 57 µM; nearly all actives have a fitted effect of over 70% in size
# [7] = molecular target: Alpha-galactosidase (Coffea arabica) (UniProt Q42656); assay: Counterscreen for Glucocerebrosidase Inhibitors: qHTS Assay for Coffee Bean alpha-Galactosidase at pH 4.5 (AID 957; active = well fitted curve in the direction sought with a large enough effect; an effect the other way counts as inactive or inconclusive; note: series mostly up to about 77 µM)
# Summary of the method: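 Fluorogenic read-out: 4-methylumbelliferone at Ex 365/Em 440 nm after NaOH/glycine stop (pH 10). Enzyme 2 nM, 4-MU-alpha-galactoside 80 uM, citrate buffer pH 4.5, 20 min RT; normalized to no-enzyme and enzyme controls.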
# [8] = molecular target: Alpha-galactosidase (Coffea arabica) (UniProt Q42656); assay: Counterscreen for Glucocerebrosidase Inhibitors: qHTS Assay for Coffee Bean alpha-Galactosidase at pH 5.9 (AID 998; active = well fitted curve in the direction sought with a large enough effect; an effect the other way counts as inactive or inconclusive)
# Summary of the method: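 Fluorogenic 4-MU substrate hydrolysis, 80 uM substrate and 2 nM coffee bean alpha-galactosidase, pH 5.9 citrate buffer, 20 min at room temperature, then NaOH/glycine stop. Titration 0.7 nM–77 uM, normalized to no-enzyme and enzyme controls, AC50 via Hill equation.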
# [9] = molecular target: Bile acid receptor (Homo sapiens) (UniProt Q96RI1); assay: qHTS assay for small molecule agonists of farnesoid X receptor signaling (AID 588527); conditions: HEK293T FXR-UAS-bla, beta-lactamase ratio, 16 h; activation: active compounds read high; note: series mostly up to about 77 µM
# Summary of the method: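 FXR-UAS-bla HEK293T, 10% dialyzed FBS; cpds up to 92 uM titration, 16 h 37 C; CCF4 dye 2 h RT; fluorescence. Normalized to chenodeoxycholic acid 100 uM (100%) and DMSO (0%); Hill fit gives EC50, efficacy.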
# [10] = molecular target: Voltage-gated inwardly rectifying potassium channel KCNH2 (Homo sapiens) (UniProt Q12809); assay: qHTS Assay for Small Molecule Inhibitors of the Human hERG Channel Activity (AID 588834; active = well fitted curve in the direction sought with a large enough effect; an effect the other way counts as inactive or inconclusive;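 note: lower thallium flux fluorescence means stronger hERG block; nearly all actives have a fitted effect of over 50% in size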; note: potency is the fitted concentration of half-maximal effect)
# Summary of the method: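 Thallium-flux (FluxOR) read-out on FDSS: fluorescence read 10 s before and 2 min after stimulation buffer. hERG-BacMam-transduced U2OS cells, compound exposure about 10 min. AC50 by standard Hill equation.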
# [11] = molecular target: Ubiquitin carboxyl-terminal hydrolase 1 (Homo sapiens) (UniProt O94782); assay: Inhibitors of USP1/UAF1: Pilot qHTS (AID 504865; active = well fitted curve in the direction sought with a large enough effect; an effect the other way counts as inactive or inconclusive;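 note: rhodamine fluorescence freed from ubiquitin-rhodamine substrate followed over time; top concentration of the series differs between compounds; nearly all actives have a fitted effect of over 35% in size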)
# Summary of the method: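 1nM USP1/UAF1 + cpd, 15 min RT; start w/ Ub-Rho 150nM final; kinetic FL 480/540 nm, 6 reads q60 s. Buffer 50mM HEPES pH 7.8, 0.5mM EDTA, 1mM TCEP, 0.01% Tween-20, 0.1 mg/ml BSA.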
# [12] = molecular target: Arylsulfatase A (Homo sapiens) (UniProt P15289); assay: qHTS screen for enhancers of Arylsulfatase A (ASA1): LOPAC Validation Assay (AID 720538; active = well fitted curve in the direction sought with a large enough effect; an effect the other way counts as inactive or inconclusive)
# Summary of the method: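 Read-out: fluorescence at Ex=525/Em=598 nm after 1N NaOH final stop. Patient fibroblasts carrying ASA-I179S had 48h compound exposure, then 14h room-temperature pNCS hydrolysis (0.5mM final) in lysis buffer. Signal increase = enhanced activity.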
# Chain of Alpha-galactosidase (Coffea arabica) (Q42656 whole entry, looked up): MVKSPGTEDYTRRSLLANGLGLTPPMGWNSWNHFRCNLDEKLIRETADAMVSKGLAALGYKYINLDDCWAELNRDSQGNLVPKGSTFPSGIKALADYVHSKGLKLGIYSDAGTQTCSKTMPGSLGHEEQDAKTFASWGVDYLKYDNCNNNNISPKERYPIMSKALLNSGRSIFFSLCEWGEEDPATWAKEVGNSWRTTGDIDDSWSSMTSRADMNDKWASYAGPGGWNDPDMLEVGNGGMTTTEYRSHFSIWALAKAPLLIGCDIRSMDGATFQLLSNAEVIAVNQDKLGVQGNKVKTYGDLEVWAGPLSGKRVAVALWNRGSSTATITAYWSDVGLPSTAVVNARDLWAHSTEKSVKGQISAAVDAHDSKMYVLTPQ
# Chain of Nucleoprotein (Lymphocytic choriomeningitis virus (strain Armstrong)) (P09992 whole entry, looked up): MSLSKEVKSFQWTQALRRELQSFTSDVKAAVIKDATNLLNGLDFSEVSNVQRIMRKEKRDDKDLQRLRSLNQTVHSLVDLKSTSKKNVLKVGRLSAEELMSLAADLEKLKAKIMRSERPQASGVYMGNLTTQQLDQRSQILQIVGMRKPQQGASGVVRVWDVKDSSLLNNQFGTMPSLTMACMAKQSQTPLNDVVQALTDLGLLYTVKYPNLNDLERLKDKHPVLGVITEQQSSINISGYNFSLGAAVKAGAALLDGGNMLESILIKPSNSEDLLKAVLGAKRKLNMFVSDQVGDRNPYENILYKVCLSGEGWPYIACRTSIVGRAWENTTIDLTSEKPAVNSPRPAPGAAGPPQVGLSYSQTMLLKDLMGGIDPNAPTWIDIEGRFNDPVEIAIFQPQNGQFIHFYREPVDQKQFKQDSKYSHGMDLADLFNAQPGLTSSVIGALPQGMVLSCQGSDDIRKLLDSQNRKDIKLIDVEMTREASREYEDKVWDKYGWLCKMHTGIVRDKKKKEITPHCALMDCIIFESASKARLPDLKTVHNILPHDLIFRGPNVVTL
# Chain of Voltage-gated inwardly rectifying potassium channel KCNH2 (Homo sapiens) (Q12809 whole entry, looked up): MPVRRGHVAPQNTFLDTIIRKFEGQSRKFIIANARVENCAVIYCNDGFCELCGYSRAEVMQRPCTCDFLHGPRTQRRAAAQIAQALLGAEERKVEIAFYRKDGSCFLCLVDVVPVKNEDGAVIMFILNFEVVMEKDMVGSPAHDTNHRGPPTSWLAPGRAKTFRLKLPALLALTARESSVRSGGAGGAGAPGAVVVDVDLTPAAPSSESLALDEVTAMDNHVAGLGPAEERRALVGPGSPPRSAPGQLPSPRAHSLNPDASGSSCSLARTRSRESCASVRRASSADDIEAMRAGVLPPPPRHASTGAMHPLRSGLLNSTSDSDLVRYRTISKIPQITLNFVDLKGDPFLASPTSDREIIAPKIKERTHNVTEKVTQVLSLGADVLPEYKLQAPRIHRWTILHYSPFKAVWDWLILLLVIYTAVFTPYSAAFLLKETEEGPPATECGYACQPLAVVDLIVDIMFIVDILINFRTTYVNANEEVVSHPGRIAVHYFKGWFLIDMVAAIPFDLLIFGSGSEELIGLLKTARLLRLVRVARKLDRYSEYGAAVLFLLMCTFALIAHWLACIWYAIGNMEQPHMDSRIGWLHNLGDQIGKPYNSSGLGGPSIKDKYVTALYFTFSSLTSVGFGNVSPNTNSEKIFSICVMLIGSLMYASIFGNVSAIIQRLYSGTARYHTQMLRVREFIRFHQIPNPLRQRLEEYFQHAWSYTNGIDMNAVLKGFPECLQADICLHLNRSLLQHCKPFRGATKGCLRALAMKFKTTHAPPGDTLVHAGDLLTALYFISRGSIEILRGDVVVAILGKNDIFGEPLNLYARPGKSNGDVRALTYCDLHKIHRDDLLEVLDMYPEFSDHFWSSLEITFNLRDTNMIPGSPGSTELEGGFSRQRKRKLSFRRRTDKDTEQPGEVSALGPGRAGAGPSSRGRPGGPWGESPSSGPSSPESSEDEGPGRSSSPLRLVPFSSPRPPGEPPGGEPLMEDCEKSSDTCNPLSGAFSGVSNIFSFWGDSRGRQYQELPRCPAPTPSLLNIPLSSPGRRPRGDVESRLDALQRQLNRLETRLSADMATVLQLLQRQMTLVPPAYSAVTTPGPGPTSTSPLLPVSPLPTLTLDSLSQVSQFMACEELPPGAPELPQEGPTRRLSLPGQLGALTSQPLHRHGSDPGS
# Chain of Bile acid receptor (Homo sapiens) (Q96RI1 whole entry, looked up): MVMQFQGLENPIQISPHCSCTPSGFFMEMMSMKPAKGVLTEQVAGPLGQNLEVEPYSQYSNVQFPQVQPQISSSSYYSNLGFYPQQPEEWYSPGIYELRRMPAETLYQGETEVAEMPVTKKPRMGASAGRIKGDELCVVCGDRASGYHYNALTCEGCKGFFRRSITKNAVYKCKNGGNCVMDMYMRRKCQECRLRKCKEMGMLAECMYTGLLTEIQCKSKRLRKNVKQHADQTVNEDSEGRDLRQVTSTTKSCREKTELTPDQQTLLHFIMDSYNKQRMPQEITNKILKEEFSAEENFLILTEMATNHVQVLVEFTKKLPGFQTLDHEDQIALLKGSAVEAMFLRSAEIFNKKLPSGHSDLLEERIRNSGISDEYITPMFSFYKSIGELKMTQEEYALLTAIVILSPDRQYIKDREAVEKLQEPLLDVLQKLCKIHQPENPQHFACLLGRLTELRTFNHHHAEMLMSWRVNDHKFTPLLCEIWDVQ
# Chain of Arylsulfatase A (Homo sapiens) (P15289 whole entry, looked up): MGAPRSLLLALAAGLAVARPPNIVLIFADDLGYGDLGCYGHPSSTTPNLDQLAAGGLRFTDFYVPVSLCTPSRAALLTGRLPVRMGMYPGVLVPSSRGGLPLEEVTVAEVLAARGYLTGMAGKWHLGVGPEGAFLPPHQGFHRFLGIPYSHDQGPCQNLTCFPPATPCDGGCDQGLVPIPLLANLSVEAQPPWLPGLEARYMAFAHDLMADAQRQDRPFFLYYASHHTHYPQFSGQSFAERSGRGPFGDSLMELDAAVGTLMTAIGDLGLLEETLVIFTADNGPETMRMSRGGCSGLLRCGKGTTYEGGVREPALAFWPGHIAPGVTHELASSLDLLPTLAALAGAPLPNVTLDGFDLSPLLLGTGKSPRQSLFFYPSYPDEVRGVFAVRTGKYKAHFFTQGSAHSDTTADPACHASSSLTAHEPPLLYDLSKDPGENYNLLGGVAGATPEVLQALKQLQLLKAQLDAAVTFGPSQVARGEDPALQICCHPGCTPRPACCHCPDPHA
# Chain of Ubiquitin carboxyl-terminal hydrolase 1 (Homo sapiens) (O94782 whole entry, looked up): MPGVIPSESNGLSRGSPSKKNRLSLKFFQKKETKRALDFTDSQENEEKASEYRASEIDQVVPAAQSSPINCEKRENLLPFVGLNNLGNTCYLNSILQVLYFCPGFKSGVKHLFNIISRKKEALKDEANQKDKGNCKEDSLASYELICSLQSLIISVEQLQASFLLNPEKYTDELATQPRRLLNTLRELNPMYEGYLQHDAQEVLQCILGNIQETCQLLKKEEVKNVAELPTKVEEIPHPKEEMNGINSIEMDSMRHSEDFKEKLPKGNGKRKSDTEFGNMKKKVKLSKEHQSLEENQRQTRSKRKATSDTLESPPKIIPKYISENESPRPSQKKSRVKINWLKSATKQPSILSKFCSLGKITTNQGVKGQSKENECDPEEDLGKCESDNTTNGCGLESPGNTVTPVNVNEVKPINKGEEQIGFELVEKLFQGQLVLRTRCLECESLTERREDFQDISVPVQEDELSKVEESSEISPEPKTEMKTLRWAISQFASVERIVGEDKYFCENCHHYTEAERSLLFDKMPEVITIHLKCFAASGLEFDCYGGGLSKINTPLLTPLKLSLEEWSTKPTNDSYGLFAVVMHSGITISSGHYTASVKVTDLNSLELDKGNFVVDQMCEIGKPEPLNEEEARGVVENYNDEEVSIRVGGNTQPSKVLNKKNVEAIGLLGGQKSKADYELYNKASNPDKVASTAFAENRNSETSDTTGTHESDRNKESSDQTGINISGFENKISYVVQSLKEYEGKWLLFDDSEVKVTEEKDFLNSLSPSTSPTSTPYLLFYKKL
SMILES,Potency [1],outcome [2],Potency [3],Potency [4],Potency [5],Potency [6],outcome [7],outcome [8],activation [9],Potency [10],Potency [11],Potency [12]
CCCCCCCCCCCCCCCCCC(=O)OC(CC(=O)O)C[N+](C)(C)C (stereo not given),inactive,inactive,inactive,inactive,inactive,inactive,,,,,,
Oc1ccc(C2CNCc3sccc32)cc1O (stereo not given),inactive,inactive,inactive,inactive,inactive,inactive,,,,,,
CCCCCC[C@@H]([C@@H](C)O)n1cnc2c(N)ncnc21,inactive,inactive,inactive,inactive,inactive,inactive,,,,,,
COc1cc(C(O)C(=O)O)ccc1O (stereo not given),inactive,inactive,inactive,inactive,inactive,inactive,,,,,,
CCCN(CCc1ccccc1)C1CCc2c(O)cccc2C1 (stereo not given),inactive,inactive,inactive,inactive,inactive,inactive,,,,,,
CN1CCc2cc(O)c(O)cc2C(c2ccccc2)C1 (stereo not given),inactive,inactive,inactive,inactive,inactive,inactive,,,,,,
O=C(O)CCC(=O)N1CCCC1C(=O)O (stereo not given),inactive,inactive,inactive,inactive,inactive,inactive,,,,,,
OCC1NCC(O)C(O)C1O (stereo not given),inactive,inactive,inactive,inactive,inactive,inactive,,,,,,
NCC(O)c1ccc(O)c(O)c1 (stereo not given),inactive,inactive,inactive,inactive,inactive,inactive,,,,,,
OC(CN1CCN(c2cccc(Cl)c2)CC1)C(c1ccccc1)c1ccccc1 (stereo not given),inactive,inactive,inactive,inactive,inactive,inactive,,,,,,
CC(N)(C(=O)O)c1ccc(C(=O)O)cc1 (stereo not given),inactive,inactive,inactive,inactive,inactive,inactive,,,,,,
OC[C@H]1O[C@@H](n2cnc3cncnc32)[C@H](O)[C@@H]1O,inactive,inactive,inactive,inactive,inactive,inactive,,,,,,
COc1cccc(OC)c1OCCNCC1CSc2ccccc2O1 (stereo not given),inactive,inactive,inactive,inactive,inactive,inactive,,,,,,
NC(=O)c1ccccc1,inactive,inactive,inactive,inactive,inactive,inactive,inactive,inactive,0.288%,,,
CCCc1c(-c2ccc(O)cc2)nn(-c2ccc(O)cc2)c1-c1ccc(O)cc1,2 µM (active),inactive,inactive,inactive,inactive,inactive,inactive,inactive,1.37%,,,
Cn1cc(C(F)(F)F)nc1-c1ccc(OCC(O)CNCCOc2ccc(O)c(C(N)=O)c2)cc1 (stereo not given),inactive,inactive,inactive,inactive,inactive,inactive,,,,,,
N=C(N)c1ccccc1,inactive,inactive,inactive,inactive,inactive,inactive,inactive,inactive,,inactive,,
O=[N+]([O-])c1cccc2c(Br)[nH]nc12,inactive,inactive,inactive,inactive,inactive,inactive,inactive,inactive,,,,
Cc1ccc([N+](=O)[O-])cc1S(=O)(=O)N(C)C,inactive,inactive,inactive,inactive,inactive,inactive,inactive,inactive,,,,
Oc1cc2c(cc1O)C(c1ccccc1)CNCC2 (stereo not given),inactive,inactive,inactive,inactive,inactive,inactive,,,,,,
CC(=O)NNC(=O)N1Cc2ccccc2Oc2ccc(Cl)cc21,inactive,inactive,inactive,inactive,inactive,inactive,inactive,inactive,,,,
CCCCCCCC/C=C\CCCCCCCC(=O)NCCO,inactive,inactive,inactive,inactive,inactive,inactive,inactive,inactive,,,,
Cn1c(=O)c2[nH]c(C3CCCC3)nc2n(C)c1=O,inactive,inactive,inactive,inactive,inactive,inactive,inactive,inactive,,,,
C[C@@H](NCCc1ccc(O)cc1)[C@@H](O)c1ccc(O)cc1,inactive,inactive,inactive,inactive,inactive,inactive,,,,7.94 µM (active),,
NC(CCCP(=O)(O)O)C(=O)O (stereo not given),inactive,inactive,inactive,inactive,inactive,inactive,,,,,inactive,
O=C(OCCN1CCOCC1)C1(c2ccccc2)CCCCC1,inactive,inactive,inactive,inactive,inactive,inactive,inactive,inactive,,,,
CC(=O)[C@H]1CCC2C3CC=C4C[C@@H](OS(=O)(=O)O)CC[C@]4(C)C3CC[C@@]21C (stereo not given in full),inactive,inactive,inactive,inactive,inactive,inactive,,,,,,inactive
NC(N)=N[C@@H](CCC(=O)O)C(=O)O,inactive,inactive,inactive,inactive,inactive,inactive,,,,,,
Cc1ccc2c(c1)C(N1CCN(C)CC1)=Nc1cccnc1N2,inactive,inactive,inactive,inactive,inactive,inactive,inactive,inactive,,,,
